Laboratory results taken from PubChem BioAssay (Tox21).
Inconclusive results are not listed. A call without a number means that no potency is given here. The source made the active and inactive calls. The call rests on the fitted dose curve; in most records, active means well fitted inhibition curve with a large enough effect in the repeat runs; inconclusive means weak or mixed curves; inactive means no such curve, though single readings can be large or run the other way.

Assay: qHTS assay to identify small molecule antagonists of the thyroid receptor (TR) signaling pathway (AID 743065); further: nearly all actives have a fitted effect of over 55% in size
Details: GH3.TRE-Luc, T3-stimulated luciferase inhibition, 23.5 h; series mostly up to 70.3 µM
Description: U.S. Tox21 Program National Center for Advancing Translational Sciences [NCATS] NIH Chemical Genomics Center [NCGC] U.S. Environmental Protection Agency [EPA] National Institutes of Environmental Health Sciences [NIEHS] National Toxicology Program [NTP] U.S. Food and Drug Administration [FDA] Tox21 Assay Overview: Thyroid receptor (TR), a nuclear hormone receptor, plays an important role in development, proliferation, differentiation, metabolism, brain function, and cardiovascular system. […] To profile the Tox21 10K compound library in TR signaling, a cell-based GH3-TRE-Luc assay (GH3.TRE-Luc cell line, developed by the laboratory of Dr. Albertinka J. Murk, Wageningen University) was used to measure the inhibition of TR. GH3 (rat pituitary tumor) cells stably expressing a TR activity sensor consisting of two TR response elements and a luciferase reporter gene.
Tox21 Assay Protocol Summary: GH3.TRE-Luc cells were dispensed at 1500 cells/4 uL/well into 1536-well white solid bottom plates using a Multidrop Combi dispenser (Thermo Fisher Scientific Inc., Waltham, MA). After the assay plates were incubated at 37 C for 4 hours, 23 nL of library compound or DMSO controls was transferred to the assay plates by a pintool station (Kalypsys, San Diego, CA), followed by addition of 1 ul of T3 (1 nM, final concentration in the wells) to stimulate TR transactivation. The assay plates were incubated at 37 C for 23.5 h, and then 1 uL of CellTiter-Fluor reagent (Promega, Madision, WI) of measuring cytotoxicity was added to each well using a Bioraptr Flying Reagent Dispenser (FRD) workstation (Beckman Coulter, Indianapolis, IN, USA). The plates were incubated at 37 C and 5% CO2 for additional 30 min, and fluorescence intensity was measured by a ViewLux plate reader (PerkinElmer, Shelton, CT). For measuring luciferase reporter gene activity, 4 uL of ONE-Glo Luciferase Assay reagent (Promega) was added to each well using a Bioraptr FRD (Beckman Coulter), followed by 30 min incubation at room temperature. The luminescence intensity of plates was recorded by a ViewLux plate reader (PerkinElmer, Shelton, CT).

| SMILES | Potency |
| --- | --- |
| CCCCC(CC)CO (stereo not given) | inactive |
| COc1ccc(Nc2ccccc2)c(C)c1 | inactive |
| CCCCC(CC)COC(=O)CS (stereo not given) | inactive |
| c1ccc(OCCOc2ccccc2)cc1 | inactive |
| CCCCCC(N)=O | inactive |
| CC(C)c1ccc(S(=O)(=O)O)cc1 | inactive |
| Cc1ccc(N(C)C)cc1 | inactive |
| FC(F)(F)c1ccc(Cl)c(Cl)c1 | inactive |
| Nc1ccccc1[N+](=O)[O-] | inactive |
| CC(C)(N)CO | inactive |
| CCCCN(CCCC)CCCC | inactive |
| C[C@H]1C[C@@H]2[C@H]([C@@H](O)C[C@@]3(C)[C@H]2CC[C@]3(O)C(=O)CO)[C@@]2(C)C=CC(=O)C=C12 | inactive |
| CCCCCCCCCCCCCCO | inactive |
| CC(=O)CC(=O)Nc1ccccc1C | inactive |
| CCCC(C)=O | inactive |
| C=C(C)C(=O)OCCOCCOCCOC(=O)C(=C)C | inactive |
| CCCCCCOCCO | inactive |
| CCCCCCCCCCCCOCCO | inactive |
| C=C(C)C(=O)O[C@H]1C[C@@H]2CC[C@@]1(C)C2(C)C | inactive |
| CCN(CC)c1ccc(C(=O)c2ccccc2C(=O)O)c(O)c1 | inactive |

| SMILES | Potency |
| --- | --- |
| O=C(O)c1ccc(C(=O)O)cc1 | inactive |
| O=C(O)[C@H](O)[C@@H](O)[C@H](O)[C@H](O)CO | inactive |
| O=C(O)CCCC[C@@H]1SC[C@@H]2NC(=O)N[C@@H]21 | inactive |
| Cc1cnc(C(=O)NCCc2ccc(S(=O)(=O)NC(=O)NC3CCCCC3)cc2)cn1 | inactive |
| O=C(CC(C(=O)OC1CCCCC1)S(=O)(=O)O)OC1CCCCC1 (stereo not given) | inactive |
| COc1ccc(NC(C)=O)cc1N | inactive |
| O=S1(=O)CC=CC1 | inactive |
| CC1CCC2CC1C2(C)C (stereo not given) | inactive |
| CCCCCOC(C)=O | inactive |
| CC(c1cc2ccccc2s1)N(O)C(N)=O (stereo not given) | inactive |
| C=CCNC(N)=S | inactive |
| O=C=NCCCCCCN=C=O | inactive |
| OC[C@H]1O[C@@](CO)(O[C@H]2O[C@H](CO)[C@@H](O)[C@H](O)[C@H]2O)[C@@H](O)[C@@H]1O | inactive |
| CCCCCC/C(C=O)=C\c1ccccc1 | inactive |
| O=C(O)c1ccccc1C(c1ccc(O)cc1)c1ccc(O)cc1 | inactive |
| c1ccc2scnc2c1 | inactive |
| CC(=O)c1ccccc1 | inactive |
| C=CCOC(=O)c1ccccc1C(=O)OCC=C | inactive |
| Nc1cc([N+](=O)[O-])ccc1O | inactive |
| O=C(Oc1ccccc1)c1ccccc1 | inactive |
